Screening results as filed in PubChem.
ssDAF12 agonist: S. stercoralis DAF-12 activation, primary screen; hit rate 1% among 370,000; activation, % at 6.8 µM; AID 652126; HEK293 ssDAF-12/GRIP1 lit1-tk-luc reporter, luminescence; % of 3 µM dafachronic acid response;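 active = activation above the mean over all tested compounds plus 3 SD, cut at about 0.9% in these data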
DAX1 inh-1: inhibits human nuclear receptor DAX1 | AID 504766 | inhibition, % at 6.75 µM | HEK293 Gal4-DAX1 luciferase reporter, luminescence | hit rate 0.99% among 340,000 | P51843;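 active = inhibition above the mean over all tested compounds plus 3 SD, cut at about 4.2% in these data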;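 also: inhibition shows as a rise in luminescence from relieved DAX1 repression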
Target sequence (P51843 207-470 limits assumed): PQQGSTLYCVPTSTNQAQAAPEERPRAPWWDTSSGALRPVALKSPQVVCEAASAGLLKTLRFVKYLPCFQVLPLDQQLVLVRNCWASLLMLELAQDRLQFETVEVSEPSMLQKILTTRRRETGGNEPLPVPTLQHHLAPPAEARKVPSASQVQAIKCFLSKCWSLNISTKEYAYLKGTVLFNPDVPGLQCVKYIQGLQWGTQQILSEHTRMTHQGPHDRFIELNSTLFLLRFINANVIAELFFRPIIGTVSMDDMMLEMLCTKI
hcDAF12 agonist: activators of H. contortus DAF-12 nuclear receptor; HEK293 hcDAF-12 lit1-tk-luc reporter, luminescence; 0% DMSO, 100% Δ7-dafachronic acid; activation, % at 6.8 µM; hit rate 1.4% among 370,000;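 active = activation above the mean of all tested compounds plus 3 SD, cut at about 5.5% in these data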
hgDAF12 agonist: agonists of H. glycines DAF-12 nuclear receptor | HEK293 GAL4-hgDAF12 UAS-luciferase reporter, agonist luminescence; normalized to butyrate control | activation, % at 6.8 µM | hit rate 1.8% among 370,000;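 active = activation above a cutoff set at the mean of all screened compounds plus 3 SD, cut at about 10% in these data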
DAX1 inh-2: blocks DAX1 repression of SF-1 activated StAR promoter; hit rate 1.1% among 370,000; inhibition, % at 6.8 µM; AID 652010; HEK293T StAR-luciferase reporter, SF-1/DAX-1 repression relief;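 active = inhibition above the mean over all tested compounds plus 3 SD, cut at about 3.6% in these data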;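 also: higher inhibition means more luminescence from relief of DAX-1 repression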
SMARCA2 act: increases SMARCA2 function in MMTV reporter cells. hit rate 1% among 370,000. AID 652017. MG213 cells, MMTV-luciferase reporter, dexamethasone, overnight. activation, % at 9.1 µM; in the data active = activation above about 7.8%
Hits are given with their value; - = inactive; . = not tested or not shown. This is a sample that favours compounds with a hit; in the whole collection about 4.8% have one here.

SMILES | ssDAF12 agonist | DAX1 inh-1 | hcDAF12 agonist | hgDAF12 agonist | DAX1 inh-2 | SMARCA2 act
O=C(OCC(=O)N1CCc2ccccc2C1)c1ccc(F)cc1Cl | - | - | - | 11 | - | -
NC(=O)c1ccc(Cn2c(C(=O)c3ccc(Cl)cc3)c3ccccc3[n+]2[O-])cc1 | - | - | 5.7 | - | - | -
C=CS(=O)(=O)N(Cc1ccc(F)cc1)C(=C)C(=O)OC | - | . | - | - | - | -
CC(=O)c1ccc(N=Nc2c(C)[nH][nH]c2=O)cc1 | - | 5.5 | - | - | - | -
Cc1ccccc1-c1nnc(SCc2ccccc2F)o1 | - | 4.3 | 6.4 | 13 | 3.9 | -
CC1CC(NC(=O)c2c(O)nc3ccccn3c2=O)CC(C)(C)C1 (stereo unspecified) | - | - | - | - | - | -
COc1ccc(C(=O)Nc2ccc3c(c2)n(C)c(=O)n3C)cc1OC | - | - | - | - | - | -
COC(=O)c1ccccc1NC(=O)c1ccnn1C | 11 | - | - | - | - | -
COC(=O)[C@]12C=CCN1[C@@H](c1ccc(OC)c(OC)c1)c1c(c3ccccc3n1S(=O)(=O)c1ccc(C)cc1)C2 | - | . | 5.8 | - | - | -
Cc1ccc(C(=O)N2CCN(c3ccc(N4CCOCC4)nn3)CC2)cc1 | - | - | - | - | - | -
O=C(O/N=C(\c1ccccc1)c1ccncc1)c1ccccc1Cl | - | - | - | - | - | -
CC(SCc1ccccc1)C(=O)Nc1ccccc1-c1ccccc1 (stereo unspecified) | - | - | 6.1 | - | - | -
CCOc1cc(/C=C/c2nc3ccccc3c(=O)[nH]2)ccc1O | - | - | - | - | - | -
CC(C)(C)S(=O)N1C[C@@H]2CC(=O)C=C2[C@H]1CCO (stereo partly specified) | - | . | - | - | - | -
O=C(/C=C\c1ccccc1[N+](=O)[O-])Nc1ccccc1 | - | - | - | 10.8 | - | -
COC(=O)[C@@]12CCCCC3=C1N(CCC3)C(=O)[C@H]2CC(=O)NCc1ccc(C)o1 | - | . | - | - | - | -
CCOC(=O)NC1(NCC(C)C)Oc2ccccc2O1 | - | 4.4 | - | - | - | -
FC(F)Oc1ccccc1/C=N/n1cnc2ccccc21 | - | - | - | 11 | - | -
O=C(CSc1nnc(NC(=O)c2ccccc2F)s1)NCC1CCCO1 (stereo unspecified) | - | - | - | - | 3.8 | -
CCn1c(C)nc2cc(NC(=O)Nc3cccc(C(C)=O)c3)ccc21 | - | - | - | 12.2 | - | -
C#CCSc1nnc(-c2ccc(OC)cc2)o1 | - | 4.5 | - | 11 | - | -
CC(=O)Oc1ccc(Cn2cnc3cc4ccccc4cc32)cc1 | - | - | - | - | - | -
COC(=O)c1cccc(Cn2ccc3ccc(-c4ccc5ccn(C(=O)C6CC6)c5c4)cc32)c1 | - | . | - | - | - | -
Cc1cc(NS(=O)(=O)c2ccc(NC(=O)Cc3ccc(Cl)c(F)c3)cc2)no1 | - | . | - | - | - | -
O=C(Nc1ccc(OCC(=O)N2CCOCC2)cc1)Nc1cccc(Cl)c1 | - | - | - | - | - | -
SMILES | ssDAF12 agonist | DAX1 inh-1 | hcDAF12 agonist | hgDAF12 agonist | DAX1 inh-2 | SMARCA2 act
COc1ccc(CN2CCNC(=O)C2CC(=O)N(Cc2nccn2C)C(C)C)c(OC)c1 (stereo unspecified) | - | 4.4 | - | - | - | -
CCN(CC)S(=O)(=O)c1ccc(NC(=O)c2cccs2)cc1 | - | - | - | - | - | -
Cc1nc(NC(=O)C2CC2)sc1C(=O)N1CCCCC1 | - | - | - | - | - | -
CCOC(=O)c1cc2c(=O)c3ccccc3oc2nc1C | - | - | - | 11 | - | -
Clc1ccc(OCc2noc(-c3ccsc3)n2)c(Cl)c1 | - | 8.3 | - | 10.6 | - | -
CCOc1ccc(C(=O)NC2CCCCCCC2)cc1 | - | - | 6.1 | 12.4 | - | -
CC(Sc1nnc(-c2ccc(OC(F)F)cc2)n1N)C(=O)NCC1CCCO1 (stereo unspecified) | - | - | - | - | 4.4 | -
Cc1cc(C)c(CN2CCN(C(=O)Cn3cc(C)c(=O)[nH]c3=O)CC2)c(C)c1 | - | . | - | - | - | -
COc1cccc(NC(=O)NC2CCCCN(Cc3ccccc3C)C2=O)c1 (stereo unspecified) | - | . | - | - | - | -
O=C(NNC(=O)c1cc2ccccc2cc1O)NC1CCCCC1 | - | - | - | - | - | -
O=C(CSc1nnc(NC(=O)c2ccccc2)s1)NCc1ccco1 | - | - | - | - | - | -
COC(=O)N1Cc2ccnnc2CC1c1ccccc1-c1ccc(F)cc1 (stereo unspecified) | - | . | - | - | - | -
Nc1ccccc1C(=O)Nc1nccs1 | - | - | - | - | - | -
Cc1ccccc1C(=O)NC1CCCCN(Cc2cccc(Cl)c2)C1=O (stereo unspecified) | 1.0 | . | - | - | - | -
CCSc1nnc(-c2ccco2)n1C | - | . | - | - | - | -
O=C(NCc1ccc(F)c(F)c1)C1CCCN(c2nc3ccccc3o2)C1 (stereo unspecified) | - | . | - | - | - | -
C=CCn1c(C)cc(C(=O)CSc2nc3ccccc3c(=O)[nH]2)c1C | - | - | - | - | - | -
O=[N+]([O-])c1ccc(Cl)c(C[n+]2cccc3ccccc32)c1 | 1.5 | - | - | - | - | -
CC(=O)Nc1ccc(Nc2ncnc3c2cnn3-c2cccc(C)c2)cc1 | - | - | - | - | - | 7.9
CC(C(=O)Nc1ccc2c(c1)OCCO2)N(C)Cc1c(F)cccc1Cl (stereo unspecified) | - | 4.5 | - | - | - | -
Cc1ccc(NC(=O)c2ccc(Cl)c(S(=O)(=O)NCc3ccco3)c2)c(O)c1 | - | - | - | - | 3.9 | -
O=C(O)c1cc(N/N=C/c2ccncc2)ccc1Cl | - | - | - | - | - | -
C=CCc1ccc(OCc2ccc(C(=O)O)o2)c(OC)c1 | - | - | 6.0 | - | - | -
COc1ccc(C(=O)C[n+]2cccc3cc(OC)ccc32)cc1 | - | - | - | - | - | -
O=C(O)c1ccccc1SCC(=O)N1CCc2ccccc21 | 7.6 | - | - | - | - | -
Cc1ccc(C)c(NC(=O)Cn2nnc(-c3ccncc3)n2)c1 | - | . | - | - | - | -
O=C(Nc1ccc2c(c1)OCO2)Nc1ccc(F)cc1F | - | - | - | 11 | - | -
CC(=O)NNC(=O)c1csc(-c2csc(C)n2)n1 | - | 7.3 | - | - | - | -
O=C1NC[C@H](CCCCN2C[C@H](Cc3ccccc3)N(CCC3CCCCC3)C(=O)C2=O)N(CC2CCCCC2)C1=O | - | . | - | - | - | -
O=C1/C(=C/N(C(=O)c2ccco2)c2ccc(Br)cc2)Sc2ccccc21 | . | 4.7 | . | . | . | .
